Screening data deposited in PubChem by National Center for Advancing Translational Sciences (NCATS).
uPA generation: cell surface uPA generation inhibition; cell surface uPA generation assay, qHTS; Potency, µM (series often up to 38.3 µM), inactives show top-dose activity change, negative = inhibition, actives largely listed as inhibitors; 0.31% of 330,000 active; active means well fitted inhibition curve with a large enough effect; inconclusive means small, poorly fitted or top-dose-only effect; inactive means no such curve, though single readings can be large or run the other way; tested in mouse RAW 264.7 cells; further: potency means the concentration at half of the fitted maximal effect; nearly all actives have a fitted effect of over 55% in size
HT1080NT lethal: kills 2HG-producing HT-1080-NT fibrosarcoma cells | HT-1080-NT fibrosarcoma viability, CellTiter-Glo ATP luminescence, 48 h | Potency, µM (titrated, usually from 46.1 µM), for the others: at the top dose activity, negative = less viability, usual class: cytotoxic | 1.6% of 360,000 active | AID 686970;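 further: NT is the 2HG producing partner of a matched IDH1 knockdown line; potency means the concentration at half of the fitted maximal effect; 0% = DMSO-treated cells and -100% = media-only wells without cells; nearly all actives have a fitted effect of over 55% in size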
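Toxicity toward the 2HG-producing NT line was scored as %Activity, normalised to DMSO and no-cell wells, from CellTiter-Glo luminescence after 48 hours' treatment.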
IL-1B inflam inh: inhibitors of inflammasome signaling (IL-1 beta secretion) | THP-1 LPS/ATP IL-1B secretion, AlphaLISA, 16 h; hits give low values | activity change, % at 57.5 µM | 4.7% of 360,000 active | AID 743279; in the data active means activity change below about -50%; inconclusive means mostly about -30% to -49%
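Secreted IL-1B measured by AlphaLISA bead assay after 16 h compound exposure of THP-1 cells; compounds (final up to 57.5 uM) added 1 h before LPS (250 ng/mL) and ATP (1.25 mM) stimulation; lower signal means less secretion.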
TDP1 cell noCPT: qHTS for Inhibitors of human tyrosyl-DNA phosphodiesterase 1 (TDP1): qHTS in cells in absence of CPT; 15% of 420,000 active; DT40 Tdp1-/- hTDP1 cells, no CPT, ATP luminescence, 48 h; AID 686978, 2013; Potency, µM (series often up to 46.2 µM), for the others: at the top dose activity change, negative = growth inhibition, usual class: inhibitors; further: potency means the concentration at half of the fitted maximal effect; nearly all actives have a fitted effect of over 55% in size
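Cells were dispensed at 400 per well, compounds added by pin tool, plates incubated ≥48 hr at 37 °C, then CellTiter-Glo added for 30 min at room temperature before luminescence reading. Line: DT40 Tdp1-/- complemented with hTDP1; camptothecin omitted.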
TDP1 cell CPT: growth inhibition of DT40 Tdp1-/-;hTDP1 cells with camptothecin (screen for TDP1 inhibitors). Potency, µM (highest dose often 46.2 µM), for the others: at the highest dose activity change, negative = growth inhibition, hits mostly inhibitors. chicken DT40 Tdp1-/-;hTDP1 cells + 20 nM CPT, ATP luminescence, 48 h. 12% of 420,000 active. AID 686979; further: potency means the concentration at half of the fitted maximal effect; nearly all actives have a fitted effect of over 55% in size
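Chicken DT40 Tdp1-/- cells stably complemented with human TDP1 were seeded at 400 cells/well in medium containing 20 nM camptothecin, exposed to pin-transferred compounds, and grown at 37 °C for at least 48 hr. Viability was read as ATP luminescence.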
HT1080 IDH1KD tx: toxicity to HT-1080 IDH1 knockdown cells (counter line) | HT-1080 IDH1 knockdown viability, ATP luminescence, 48 h | Potency, µM (titrated, usually from 46.1 µM), for inactives: top-dose activity, negative = toxicity, actives largely listed as cytotoxic | 2% of 360,000 active | AID 686971;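 further: potency means the concentration at half of the fitted maximal effect; 0% = DMSO wells and -100% = cell-free medium wells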
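In this qHTS, HT-1080 cells depleted of IDH1 are exposed for 48 h at 37 °C to compound titrations. Toxicity is scored from CellTiter-Glo luminescence, with DMSO as full viability and medium alone as none.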
The depositor's hits bear a star; ? = inconclusive; nt = no result shown; ! = not confirmed by another sample; [ ] = another dose, or the depositor's remark. Hits are enriched below; roughly 19% of the tested compounds scored in any of these assays. Unless noted, the call rests on the fitted dose curve; in most records, active means well fitted curve in the direction sought with a large enough effect; inconclusive means small, poorly fitted or top-dose-only effect, or another doubt; inactive means no such curve, though single readings can be large; an effect the other way counts as inactive or inconclusive. Unless noted, on the % scale 0 is the no-effect control and ±100 the full control effect.

SMILES	uPA generation	HT1080NT lethal	IL-1B inflam inh	TDP1 cell noCPT	TDP1 cell CPT	HT1080 IDH1KD tx
O=C1NC(=O)C(=Cc2ccc(Sc3ccccc3)o2)C(=O)N1	0%	18µM*	-100*	15µM*	?	13µM*
COc1ccc(CCNCc2ccccc2)cc1	-8%	-1%	-15	?	-10%	-3%
CCCSP(=O)(OCC)SCCC	nt	nt	nt	-13%[92.5 µM]	6%[92.5 µM]	nt
Cc1cc(-c2nc3ncccc3o2)ccc1NC(=O)c1ccccc1Br	nt	nt	nt	?	-16%	nt
COc1cc2c(cc1O)CCNC2C (stereo not given)	nt	nt	nt	0%	2%	nt
COc1ccc(NC(=O)CCOc2cc(C)ccc2C)cc1S(=O)(=O)N1CCCCC1	-6%	-4%	-54*	21µM*	?	0%
CCCC12CN3CC(CCC)(CN(C1)C3c1ccccn1)C2=O (stereo not given)	nt	1%	-4	?	?	0%
CC(Cc1ccccc1)NCC(=O)Nc1cc(N(C)C)nc2ccccc12 (stereo not given)	-7%	?	nt	?	?	23µM*
CC(=O)C1=C(O)C2(C)c3c(O)c(C)c(O)c(C(C)=O)c3OC2CC1=O (stereo not given)	nt	?	-3	23µM*	?	-30%
COc1cc(CN2CCN(c3cc(C)ccc3C)CC2)ccc1O	?	-17%	21	7.3µM*	7.3µM*	-1%
O=C(NC(=O)c1c(F)cccc1F)Nc1cc(Cl)c(F)c(Cl)c1F	-22%	0%	-12	?	-9%	-2%
c1csc(CN2CCNCC2)c1	2%	29%	-1	5%	-1%	5%
Cc1cc(OCC(=O)N2C[C@H]3C[C@@H](C2)c2cccc(=O)n2C3)c2c(C)cc(=O)oc2c1	-2%	0%	11	-15%	-11%	8%
Fc1ccccc1CN1Cc2ccccc2-n2nncc2C1	nt	5%	33	23µM*	?	-1%
OCCN1CCN(CC/C=C2/c3ccccc3Sc3ccc(Cl)cc32)CC1	-17%	?	?	23µM*	?	?
O=c1oc(Cl)c(Cl)c2ccccc12	-4%	14%	-70*	2.9µM*	3.3µM*	-3%
CN(C)c1ccc(CCN2CCOCC2)cc1	8%	1%	11	10%	2%	7%
O=c1[nH]c2ccccc2n1C1CCN(C(c2cccs2)c2nnnn2Cc2ccccc2)CC1 (stereo not given)	nt	18µM*	?	15µM*	18µM*	16µM*
Cc1cc(/C=C2/SC(=S)N(c3ccc([N+](=O)[O-])cc3)C2=O)c(C)n1-c1cccnc1	?	-9%	39	1µM*	1.6µM*	-9%
C=CCC[C@H](Cc1ccc(F)cc1)C(=O)OC[C@@H](Cc1c[nH]c2ccccc12)NC(=O)[C@@H](CC=C)CC(=O)N(CCO)Cc1ccccc1	-14%	?	-62*	?	?	?
CC(=O)N1CCN(c2ccc(OC[C@H]3CO[C@](Cn4ccnc4)(c4ccc(Cl)cc4Cl)O3)cc2)CC1	?	-27%	-23	6.3µM*	6.3µM*!	-18%
CCOc1ccc(NC(=S)NC2CC3CCC(C2)N3Cc2ccco2)cc1 (stereo not given)	-3%	-13%	-7	?	?	-5%
CCOC(=O)c1ccccc1N	18%	nt	-3	-6%	8%	nt
Cn1c(=O)c2c(-c3ccccc3)n3c(c2n(C)c1=O)C(c1cc(Cl)ccc1O)Nc1ccccc1-3 (stereo not given)	nt	nt	nt	15µM*	9.2µM*	nt
CCOC(=O)C1(c2ccccc2)CCN(CCC(C#N)(c2ccccc2)c2ccccc2)CC1	?	-30%	-29	6.5µM*	13µM*	?
SMILES	uPA generation	HT1080NT lethal	IL-1B inflam inh	TDP1 cell noCPT	TDP1 cell CPT	HT1080 IDH1KD tx
COc1cc(/C=N/n2cnnc2)ccc1OC(=O)N(C)C	9%	0%	15	-9%	-21%	3%
CCCN1C[C@H](C)N([C@H](c2ccc(C(=O)N(CC)CC)cc2)c2cccc(OC)c2)C[C@H]1C	nt	nt	nt	2%	-25%	nt
O=C(COc1cccc(C(F)(F)F)c1)Nc1ccc(S(=O)(=O)N2CCCC2)cc1	nt	0%[9.24 µM]	-21	?	23µM*	?
CN1C(=O)C(=Cc2sc(=O)n(-c3ccccc3)c2N(C)C)C(=O)N(C)C1=O	-11%	?	-97*	?	16µM*	?
CN1[C@H](CC(=O)c2ccccc2)CCC[C@H]1C[C@H](O)c1ccccc1	nt	nt	nt	-25%	-2%	nt
CCc1cccc(NC(=O)Cn2c(=O)oc3cc(S(=O)(=O)N4CCOCC4)ccc32)c1	?	5%	4	15µM*	23µM*	0%
COC(=O)C1=C(c2ccc(F)cc2F)C[C@@H]2CC[C@H]1N2C(=O)NCCCOC(C)C	5%	16%	20	-18%	-5%	15%
C1CN(P2(N3CC3)=NP(N3CC3)(N3CC3)=NP(N3CC3)(N3CC3)=N2)CCO1 (stereo not given)	nt	11%	-4	1.3µM*	0.58µM*	5%
O=C1CSC(=S)N1Cc1cccs1	?	18%	-8	18µM*	?	1%
Cc1ccc(-c2cc(-c3ccccc3)cc(-c3ccccc3)[n+]2-c2ccc(C(=O)O)cc2)cc1	13%	14%	16	3%	-3%	9%
Nc1ccc(Cl)cc1C(=O)c1ccccc1Cl	2%	?	-1	?	-26%	?
COC(=O)[C@@]1(C)[C@H]2C(=O)N(Cc3ccccc3)C(=O)[C@H]2[C@H]2CN=C(SCc3ccc(Cl)cc3)N21	9%	4%	0	?	?	-4%
CC(C)CN1CCCC2(CCN(C(=O)c3ccncc3)CC2)C1	nt	nt	nt	1%	2%	nt
CN(C)CCC=C1c2ccccc2CCc2ccccc21	20%	?	?	27µM*!	24µM*!	23µM*
Cc1c(Cl)cccc1NC(=O)CN1C(=O)C(C)N=C(c2ccccc2)c2ccccc21 (stereo not given)	nt	nt	nt	23µM*	-15%	nt
CCOc1cc(C)cc2oc(=O)c3c(c12)CCCC3	0%	-3%	10	7%	0%	-1%
